A short description of assay [1]: Confirmatory qHTS for VERO E6 Cytotoxicity Assay: Counterscreen for SARS-CoV-2 CPE Assay (AID 1508605). Note: nearly all actives have a fitted effect of over 60% in size. Note: potency is the fitted concentration of half-maximal effect. On the technique in general: qHTS replaces the single test concentration by a dilution series.
Assay [2] is described as follows: Primary qHTS for Huh7 cytotoxicity: counterscreen for inhibitors of MERS-S pseudotyped particle cell entry (AID 1479147). Note: % is set by controls: 0 for no effect and ±100 for the full control effect. The settings on record: outcome: dose series up to 57.1 µM unless noted.
A short description of assay [3]: Primary qHTS for Vero E6 cytotoxicity: counterscreen for inhibitors of SARS-S pseudo-typed particle cell entry (AID 1479150). Note: potency is the fitted concentration of half-maximal effect. The settings on record: outcome: dose series up to 57.1 µM unless noted.
Assay [4] can be described thus: Primary qHTS to identify inhibitors of SARS-CoV-2 cell entry (AID 1645846). Note: nearly all actives have a fitted effect of over 45% in size. Note: potency is the fitted concentration of half-maximal effect. Conditions: SARS-CoV-2 pseudovirus cell entry assay, luminescence; activity change, negative = inhibition: at 57.1 µM (top of the series) unless noted. The procedure, abridged:
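Luminescence readout (Bright-Glo luciferase) 48 h after pseudoparticle addition. HEK293-ACE2 cells, 1500/well; compound pre-incubation 1 h; Normalized to spike PP and bald PP.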

Assay [5] is described as follows: Primary qHTS for inhibitors of MERS-S pseudo-typed particle cell entry (AID 1479149). For activity change, negative = inhibition: % is set by controls: 0 for no effect and ±100 for the full control effect. Note: nearly all actives have a fitted effect of over 60% in size. Note: potency is the fitted concentration of half-maximal effect. The settings on record: outcome: dose series up to 57.1 µM unless noted.
Assay [6] in a line: Cytotoxicity counterscreen for inhibitors of SARS-CoV-2 cell entry (AID 1645845). Note: nearly all actives have a fitted effect of over 50% in size. Note: potency is the fitted concentration of half-maximal effect. Conditions: outcome: dose series up to 57.1 µM unless noted. The procedure, abridged:
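48 h compound treatment (after 1 h preincubation), HEK293-ACE2 cells, 37 C/5% CO2; ATP luminescence endpoint; normalized to cell wells and media blanks.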
On the technique in general: Counterscreens check selectivity or assay interference.

Assay [7] can be described thus: qHTS Assay for Identifying Gametocytocidal Compounds (AID 743244; active = well fitted curve in the direction sought with a large enough effect; note: potency is the fitted concentration of half-maximal effect). The settings on record: P. falciparum 3D7 stage III-V gametocytes, alamarBlue, 72 h. Summed up: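 Using 20,000 stage III–V 3D7 gametocytes per well, compounds were incubated 72 h under 37 °C/5% CO2. Viability was then assessed by 24 h alamarBlue reduction, measured fluorometrically at 525/598 nm.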

A short description of assay [8]: Confirmatory qHTS for activators (rescue) of SARS-CoV-2 Cytopathic Effect (CPE) (AID 1508606). Note: nearly all actives have a fitted effect of over 70% in size. Note: potency is the fitted concentration of half-maximal effect.

Values joined by “and” are separate entries in the source; they are usually repeats but may differ in a detail not shown here. Equal values may be shown once. Inconclusive results are not listed. Active and inactive are the calls of the source. Unless noted, calls come from the whole dose curve.

Regarding `Cc1nc2ccc(Oc3ccc(F)cc3)cc2c(=O)n1C[C@H]1CCCN(C(C)C)C1`, the Potency entry in assay [1] is “inactive”. For the compound `CCCCC(=O)O[C@H]1CC[C@H]2[C@@H]3CCc4cc(O)ccc4[C@H]3CC[C@]12C`, the Potency entry in assay [2] and in assay [3] was “inactive” each time. For the same compound, the activity change, negative = inhibition in assay [4] is -64.3%. In the case of `CCCCCCOc1ccc(C(=N)N(CCCC)CCCC)c2ccccc12`, the Potency in assay [3] is 14.1 µM (active); in assay [1], 10 µM (active). As for `O=C(CCCN1CCC(n2c(=S)[nH]c3ccccc32)CC1)c1ccc(F)cc1`, in assay [3], the Potency entry is “inactive”.

Take `CC(C)c1cccc2c(-c3ccccc3)cc(-c3ccc(-c4ccc(C(=O)O)cc4)[nH]3)nc12`: the Potency entry in assay [1] was “inactive”.

For `COc1cc2nc(N3CCCCC3)nc(NC3CCN(Cc4ccccc4)CC3)c2cc1OC`, the Potency in assay [1] was 10 µM (active). Still for that read-out and setting: the result for `C=C1Cc2c(Cl)cc3[nH]c4c5c3c2[C@@]2(O)[C@@H]1C[C@@H]2C(C)(C)O[C@H]5C1CC[C@@]2(O)[C@@]35O[C@@H]3[C@H]3OC(C)(C)[C@H]3O[C@H]5CC[C@]2(C)[C@@]41C` (stereo not given in full) reads “inactive”. As for `CC(C)N1CCN(c2ccc(OC[C@@H]3CO[C@@](Cn4cncn4)(c4ccc(Cl)cc4Cl)O3)cc2)CC1`, the Potency result in assay [5], in assay [3] and in assay [6] was “inactive” in each case.

`C=CC(=O)Nc1cc(Nc2nccc(-c3cn(C)c4ccccc34)n2)c(OC)cc1N(C)CCN(C)C`: the Potency in assay [5] was 31.6 µM (active); in assay [6] it was 28.2 µM (active); in assay [4] it was 3.16 µM (active) and 8.91 µM (active). As for `CC[C@@H](C(=O)O)[C@@H]1O[C@@H]([C@@H](C)[C@H](O)[C@H](C)C(=O)[C@H](CC)[C@H]2O[C@]3(C=C[C@@H](O)[C@]4(CC[C@@](C)([C@H]5CC[C@](O)(CC)[C@H](C)O5)O4)O3)[C@H](C)C[C@@H]2C)[C@@H](C)C[C@@H]1C`, the Potency in assay [7] was 0.316 µM (active); in assay [5], 0.355 µM (active); in assay [4] it was 708 nM (active). The Potency result in assay [3] is “inactive”.

With `C[C@H](Oc1cc(-c2cnn(C3CCNCC3)c2)cnc1N)c1c(Cl)ccc(F)c1Cl`, the Potency in assay [5] is 12.6 µM (active); in assay [4] it was 11200 nM (active). The Potency entry in assay [3] and in assay [6] was “inactive” each time. For the compound `O=C(c1ccc(-c2ccc(Cl)cc2)o1)N(Cc1ccccn1)c1ccc(N2CCNCC2)cc1`, in assay [1], the Potency was 11.2 µM (active). In the case of `FC(F)(F)C(F)(F)C(F)(F)C(F)(F)C(F)(F)F`, the Potency entry in assay [5] is “inactive”. With `CSc1ccc(C(=O)/C=C/c2cc(C)c(OC(C)(C)C(=O)O)c(C)c2)cc1`, in assay [1], the Potency entry is “inactive”. Consider `C/C1=C\CCC2=CC(OC2=O)C(C)(C)/C=C/C1=O` (stereo not given), for which the Potency entry in assay [1] is “inactive”. Further, the Potency in assay [8] was 10 µM (active).

As to `COc1cc(N(C)CCN(C)C)c(N)cc1Nc1nccc(-c2cn(C)c3ccccc23)n1`, the Potency entry in assay [1] is “inactive”. With `COc1cc2nc(N3CCC(N4CCCCC4)CC3)nc(NC3CCCCCC3)c2cc1OC`, the Potency in assay [1] is 6.31 µM (active). For the compound `COc1cc(NC(=O)Nc2cccc(CNC(=O)O[C@H]3CCOC3)c2)ccc1-c1cnco1`, the Potency result in assay [1] and in assay [8] was “inactive” each time. Turning to `COC(=O)CC[C@@H](C)C1CCC2C3CCC4C[C@H](OC(C)=O)CCC4(C)C3C[C@H](O)C21C` (stereo not given in full), the Potency result in assay [1] is “inactive”. Consider `C[C@@H]1O[C@@H](O[C@@H]2[C@@H](O)[C@H](O[C@@H]3[C@@H](O)[C@@H](O)[C@H](O[C@H]4[C@H](OC(=O)[C@]56CCC(C)(C)C[C@H]5C5=CCC7[C@@]8(C)C[C@H](O)[C@H](O[C@@H]9O[C@@H](C)[C@H](O)[C@@H](O)[C@H]9O)[C@@](C)(CO)C8CC[C@@]7(C)[C@]5(C)C[C@H]6O)O[C@H](C)[C@H](O)[C@@H]4O)O[C@H]3C)OC[C@H]2O)[C@H](O)[C@H](O)[C@H]1O` (stereo not given in full), for which the figures for the Potency in assay [1] and in assay [8] were 1.91 µM (active) and 0.602 µM (active), respectively. The corresponding values for `COc1cc2nc(N3CCCCC3)nc(NC3CCN(C)CC3)c2cc1OC` are 10 µM (active) and 3.55 µM (active). Taken in the same sequence, the figures for `CCCCCCCCC(=O)N[C@H](CN1CCCC1)[C@H](O)c1ccc2c(c1)OCCO2` were “inactive” and 8.91 µM (active). `COc1ccccc1N1CCN(CC[C@@](C)(C(=O)C2CCCCC2)c2ccccc2)CC1`: the Potency result in assay [1] was “inactive”. Besides, in assay [8], the Potency was 10 µM (active). With `COc1ccc2sc(NC(c3ccc(OC(F)F)cc3)c3ccc4cccnc4c3O)nc2c1` (stereo not given), the Potency in assay [1] was 0.708 µM (active).

Turning to `CCC(C)CNCC(=O)N1CCC2SC=CC2C1COc1cccc(C)c1` (stereo not given), in assay [1], the Potency entry was “inactive”. With `CC1OC2OC3C(OCC(O)C3O)OC(=O)C34CCC(C)(C)CC3C3=CCC5C6(C)CC(O)C(OC7OC(CO)C(O)C(O)C7OC7OCC(OC(=O)CC(C)(O)CC(=O)OC1C(OC1OCC(O)C(O)C1O)C2O)C(O)C7O)C(C)(CO)C6CCC5(C)C3(C)CC4O` (stereo not given), in assay [1], the Potency is 1.56 µM (active). Also, the Potency entry in assay [8] is “inactive”. On to `CC(C)(C[C@@](O)(Cc1cc2ccncc2[nH]1)C(F)(F)F)c1cc(F)ccc1O`, for which the Potency result in assay [1] was “inactive”. In the case of `CCC(C)CNCC(=O)N1CCc2sccc2C1COc1cccc(C)c1` (stereo not given), in assay [1], the Potency entry was “inactive”. As to `CC1(C)CC[C@]23CO[C@@]4(CCC5[C@@]6(C)CC[C@H](O[C@@H]7OC[C@H](O[C@@H]8O[C@H](CO)[C@@H](O)[C@H](O)[C@H]8O[C@@H]8OC[C@@H](O)[C@H](O)[C@H]8O)[C@H](O)[C@H]7O[C@@H]7O[C@H](CO)[C@@H](O)[C@H](O)[C@H]7O)[C@@](C)(CO)C6CC[C@@]5(C)[C@]4(C)C[C@H]2O)[C@@H]3C1` (stereo not given in full), the Potency in assay [1] is 3.03 µM (active). Moreover, the Potency entry in assay [8] is “inactive”.

The values are drawn from PubChem BioAssay (NCATS).
